# Article PMC12529666, “Dysregulation of AGO2-miRNA dynamics underlies the AGO2-associated Lessel–Kreienkamp syndrome”
# Residue numbers refer to the chain shown, from its start.
# B1: ATATCTTG (ssRNA)
# RNA 1: GAGUUCUACAGUCCGACGAUCCCAACAUAUCUUGCACCUGGAAUUCUCGGGUGCCAA
# RNA 2: UGGAGUGUGACAAUGGUGUUUG
# DNA 1: GATCGTCGGACTGTAGAACTC
# DNA 2: TTGGCACCCGAGAATTCCA
# modifications: constant regions annealed to DNA blockers; guide miR-122 5' phosphate
# B2: GCATCCCA (ssRNA)
# RNA 1: B1 RNA 1 with A27G, U28C, U32C, U33C, G34A
# RNA 2: UGGAGUGUGACAAUGGUGUUUG
# DNA 1: GATCGTCGGACTGTAGAACTC
# DNA 2: TTGGCACCCGAGAATTCCA
# modifications: constant regions annealed to DNA blockers; guide miR-122 5' phosphate
# B3: GCGTTTCG (ssRNA)
# RNA 1: B1 RNA 1 with A27G, U28C, A29G, C31U, U33C
# RNA 2: UGGAGUGUGACAAUGGUGUUUG
# DNA 1: GATCGTCGGACTGTAGAACTC
# DNA 2: TTGGCACCCGAGAATTCCA
# modifications: constant regions annealed to DNA blockers; guide miR-122 5' phosphate
# B4: GCGTTTTA (ssRNA)
# RNA 1: B1 RNA 1 with A27G, U28C, A29G, C31U, G34A
# RNA 2: UGGAGUGUGACAAUGGUGUUUG
# DNA 1: GATCGTCGGACTGTAGAACTC
# DNA 2: TTGGCACCCGAGAATTCCA
# modifications: constant regions annealed to DNA blockers; guide miR-122 5' phosphate
# B5: ATGCCTTA (ssRNA)
# RNA 1: B1 RNA 1 with A29G, U30C, G34A
# RNA 2: UGGAGUGUGACAAUGGUGUUUG
# DNA 1: GATCGTCGGACTGTAGAACTC
# DNA 2: TTGGCACCCGAGAATTCCA
# modifications: constant regions annealed to DNA blockers; guide miR-122 5' phosphate
# B6: GTGCCTTG (ssRNA)
# RNA 1: B1 RNA 1 with A27G, A29G, U30C
# RNA 2: UGGAGUGUGACAAUGGUGUUUG
# DNA 1: GATCGTCGGACTGTAGAACTC
# DNA 2: TTGGCACCCGAGAATTCCA
# modifications: constant regions annealed to DNA blockers; guide miR-122 5' phosphate
# B7: GCACCTCG (ssRNA)
# RNA 1: B1 RNA 1 with A27G, U28C, U30C, U33C
# RNA 2: UGGAGUGUGACAAUGGUGUUUG
# DNA 1: GATCGTCGGACTGTAGAACTC
# DNA 2: TTGGCACCCGAGAATTCCA
# modifications: constant regions annealed to DNA blockers; guide miR-122 5' phosphate
# B8: GCATCCTA (ssRNA)
# RNA 1: B1 RNA 1 with A27G, U28C, U32C, G34A
# RNA 2: UGGAGUGUGACAAUGGUGUUUG
# DNA 1: GATCGTCGGACTGTAGAACTC
# DNA 2: TTGGCACCCGAGAATTCCA
# modifications: constant regions annealed to DNA blockers; guide miR-122 5' phosphate
# B9: GCACCCTA (ssRNA)
# RNA 1: B1 RNA 1 with A27G, U28C, U30C, U32C, G34A
# RNA 2: UGGAGUGUGACAAUGGUGUUUG
# DNA 1: GATCGTCGGACTGTAGAACTC
# DNA 2: TTGGCACCCGAGAATTCCA
# modifications: constant regions annealed to DNA blockers; guide miR-122 5' phosphate
# B10: GCGCCTCG (ssRNA)
# RNA 1: B1 RNA 1 with A27G, U28C, A29G, U30C, U33C
# RNA 2: UGGAGUGUGACAAUGGUGUUUG
# DNA 1: GATCGTCGGACTGTAGAACTC
# DNA 2: TTGGCACCCGAGAATTCCA
# modifications: constant regions annealed to DNA blockers; guide miR-122 5' phosphate
# B11: ACGTCTCG (ssRNA)
# RNA 1: B1 RNA 1 with U28C, A29G, U33C
# RNA 2: UGGAGUGUGACAAUGGUGUUUG
# DNA 1: GATCGTCGGACTGTAGAACTC
# DNA 2: TTGGCACCCGAGAATTCCA
# modifications: constant regions annealed to DNA blockers; guide miR-122 5' phosphate
# Legend:
# Assay in all cases: RNA Bind-n-Seq (nitrocellulose filter binding and sequencing); miR-122 guide loaded in AGO2; 60 min incubation; 30 mM Tris pH 8.0, 100 mM potassium acetate, 2 mM magnesium acetate, 0.5 mM TCEP, 0.005% NP-40, 0.01 mg/ml yeast tRNA; 3 nM AGO2-miR-122, 100 nM RNA library; 60; high values mean tight binding
# Conditions in all cases: protein: recombinant; tags: His6 (N-terminal, pFastBac HTA)
# [1] = molecular target: AGO2 L192P (Homo sapiens, UniProt Q9UKV8 1-859, L192P;S387D;S824A;S828D;S831D;S834A)
# AGO2 L192P, sequence (Q9UKV8 whole entry L192P/S387D/S824A/S828D/S831D/S834A): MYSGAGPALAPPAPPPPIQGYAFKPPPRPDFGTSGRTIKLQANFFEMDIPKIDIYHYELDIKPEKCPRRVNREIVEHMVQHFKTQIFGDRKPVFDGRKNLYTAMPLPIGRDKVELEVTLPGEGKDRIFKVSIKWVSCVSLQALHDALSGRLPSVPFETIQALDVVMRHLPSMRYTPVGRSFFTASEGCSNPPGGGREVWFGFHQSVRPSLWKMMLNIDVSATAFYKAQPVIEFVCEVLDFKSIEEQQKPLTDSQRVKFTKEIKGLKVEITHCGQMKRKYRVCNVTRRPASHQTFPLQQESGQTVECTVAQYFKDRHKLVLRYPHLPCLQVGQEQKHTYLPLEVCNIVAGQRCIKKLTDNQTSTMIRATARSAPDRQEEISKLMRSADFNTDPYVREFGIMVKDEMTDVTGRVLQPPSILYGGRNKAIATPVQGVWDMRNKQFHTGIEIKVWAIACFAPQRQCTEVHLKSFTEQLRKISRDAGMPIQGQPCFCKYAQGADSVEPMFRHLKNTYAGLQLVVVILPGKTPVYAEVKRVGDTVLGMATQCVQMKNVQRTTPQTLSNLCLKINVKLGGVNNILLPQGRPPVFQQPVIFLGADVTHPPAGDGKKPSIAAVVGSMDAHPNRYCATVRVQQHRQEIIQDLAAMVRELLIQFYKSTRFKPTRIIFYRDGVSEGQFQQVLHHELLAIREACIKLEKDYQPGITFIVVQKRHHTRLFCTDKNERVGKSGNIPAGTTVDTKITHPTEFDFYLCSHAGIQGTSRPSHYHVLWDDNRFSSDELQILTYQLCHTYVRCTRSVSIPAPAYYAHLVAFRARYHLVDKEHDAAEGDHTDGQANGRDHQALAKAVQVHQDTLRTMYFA
# In short: (§1)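 His-tagged AGO2 was expressed in Sf9 insect cells by baculovirus, loaded with a synthetic guide RNA, and purified by Ni-NTA and a biotinylated capture oligo. Bound RNA was extracted, reverse-transcribed, barcode-amplified and Illumina-sequenced. Fold enrichment is each sequence's read fraction divided by its input-library read fraction.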
# [2] = molecular target: AGO2 A367P (Homo sapiens, UniProt Q9UKV8 1-859, A367P;S387D;S824A;S828D;S831D;S834A)
# AGO2 A367P, sequence (Q9UKV8 whole entry A367P/S387D/S824A/S828D/S831D/S834A): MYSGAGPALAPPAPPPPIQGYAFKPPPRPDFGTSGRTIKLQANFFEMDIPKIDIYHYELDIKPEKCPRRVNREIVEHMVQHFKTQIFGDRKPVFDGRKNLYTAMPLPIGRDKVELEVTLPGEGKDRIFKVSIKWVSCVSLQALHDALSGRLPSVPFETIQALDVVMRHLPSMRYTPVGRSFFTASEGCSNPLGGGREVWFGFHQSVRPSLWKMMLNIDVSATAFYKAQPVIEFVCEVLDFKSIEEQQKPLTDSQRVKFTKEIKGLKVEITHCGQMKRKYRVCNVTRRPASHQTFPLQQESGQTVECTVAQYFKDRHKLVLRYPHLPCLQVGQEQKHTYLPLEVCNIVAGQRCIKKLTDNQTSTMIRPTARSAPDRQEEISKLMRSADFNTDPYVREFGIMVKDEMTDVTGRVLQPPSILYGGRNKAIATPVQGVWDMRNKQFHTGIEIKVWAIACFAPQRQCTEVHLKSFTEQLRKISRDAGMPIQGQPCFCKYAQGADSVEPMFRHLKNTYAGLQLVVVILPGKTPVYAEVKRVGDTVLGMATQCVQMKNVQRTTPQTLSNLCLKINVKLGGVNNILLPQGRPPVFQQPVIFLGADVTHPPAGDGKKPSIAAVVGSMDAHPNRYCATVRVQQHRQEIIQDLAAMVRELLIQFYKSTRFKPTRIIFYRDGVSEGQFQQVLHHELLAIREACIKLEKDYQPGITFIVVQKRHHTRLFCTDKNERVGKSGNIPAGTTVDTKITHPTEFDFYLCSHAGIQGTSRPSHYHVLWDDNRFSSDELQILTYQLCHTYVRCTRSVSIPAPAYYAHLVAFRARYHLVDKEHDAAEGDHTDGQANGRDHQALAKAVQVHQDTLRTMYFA
# In short: as §1
# [3] = molecular target: AGO2 T357M (Homo sapiens, UniProt Q9UKV8 1-859, T357M;S387D;S824A;S828D;S831D;S834A)
# AGO2 T357M, sequence (Q9UKV8 whole entry T357M/S387D/S824A/S828D/S831D/S834A): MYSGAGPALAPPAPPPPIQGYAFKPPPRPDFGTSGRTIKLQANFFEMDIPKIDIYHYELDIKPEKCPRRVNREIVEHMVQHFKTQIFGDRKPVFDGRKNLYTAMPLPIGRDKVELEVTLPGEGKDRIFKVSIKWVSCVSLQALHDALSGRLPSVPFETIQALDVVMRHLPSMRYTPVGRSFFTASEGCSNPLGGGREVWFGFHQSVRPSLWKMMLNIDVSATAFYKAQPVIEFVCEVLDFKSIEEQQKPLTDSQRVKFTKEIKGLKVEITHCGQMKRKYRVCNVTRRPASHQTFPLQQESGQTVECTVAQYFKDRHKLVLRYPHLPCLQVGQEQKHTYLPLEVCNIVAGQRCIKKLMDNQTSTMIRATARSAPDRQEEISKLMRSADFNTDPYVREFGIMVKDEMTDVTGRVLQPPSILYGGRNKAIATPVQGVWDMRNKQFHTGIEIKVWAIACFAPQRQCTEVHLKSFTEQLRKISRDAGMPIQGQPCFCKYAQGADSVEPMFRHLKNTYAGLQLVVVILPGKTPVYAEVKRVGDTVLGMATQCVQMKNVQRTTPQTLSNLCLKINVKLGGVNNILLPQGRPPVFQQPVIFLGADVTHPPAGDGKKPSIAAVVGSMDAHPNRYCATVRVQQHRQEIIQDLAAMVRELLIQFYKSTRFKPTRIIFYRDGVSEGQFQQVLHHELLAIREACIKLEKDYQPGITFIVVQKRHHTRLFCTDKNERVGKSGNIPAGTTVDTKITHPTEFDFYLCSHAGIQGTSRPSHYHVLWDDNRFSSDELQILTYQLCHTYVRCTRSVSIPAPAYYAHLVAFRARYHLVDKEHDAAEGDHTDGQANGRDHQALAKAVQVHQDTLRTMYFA
# In short: as §1
# [4] = molecular target: AGO2 F182del (Homo sapiens, UniProt Q9UKV8 1-859, S387D;S824A;S828D;S831D;S834A;del182-182)
# AGO2 F182del, sequence (Q9UKV8 other isoform, or with tags, fused parts or gaps S387D;S824A;S828D;S831D;S834A;del182-182): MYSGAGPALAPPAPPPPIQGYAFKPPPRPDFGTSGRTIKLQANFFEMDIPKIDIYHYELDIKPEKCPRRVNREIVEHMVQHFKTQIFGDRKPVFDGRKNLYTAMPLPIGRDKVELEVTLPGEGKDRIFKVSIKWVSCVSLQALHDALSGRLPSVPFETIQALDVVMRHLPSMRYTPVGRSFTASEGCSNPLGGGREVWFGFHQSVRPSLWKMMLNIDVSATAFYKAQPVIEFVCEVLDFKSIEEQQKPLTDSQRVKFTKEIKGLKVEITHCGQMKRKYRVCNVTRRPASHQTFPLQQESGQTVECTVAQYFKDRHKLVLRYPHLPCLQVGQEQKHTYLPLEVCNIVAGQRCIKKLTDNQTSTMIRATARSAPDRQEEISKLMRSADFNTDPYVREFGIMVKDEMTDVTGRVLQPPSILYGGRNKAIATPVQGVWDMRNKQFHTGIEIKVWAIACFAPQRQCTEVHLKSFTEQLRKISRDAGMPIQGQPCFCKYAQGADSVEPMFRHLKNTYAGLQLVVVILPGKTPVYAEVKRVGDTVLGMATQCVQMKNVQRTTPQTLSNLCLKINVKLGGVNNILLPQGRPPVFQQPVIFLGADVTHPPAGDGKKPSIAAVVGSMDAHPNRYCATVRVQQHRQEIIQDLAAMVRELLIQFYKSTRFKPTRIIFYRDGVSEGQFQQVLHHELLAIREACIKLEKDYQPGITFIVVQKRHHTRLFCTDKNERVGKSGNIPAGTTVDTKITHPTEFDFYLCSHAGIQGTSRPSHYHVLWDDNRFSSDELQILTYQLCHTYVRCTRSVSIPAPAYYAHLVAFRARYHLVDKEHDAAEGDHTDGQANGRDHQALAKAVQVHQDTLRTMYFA
# In short: as §1
Binder,binding signal [1],binding signal [2],binding signal [3],binding signal [4]
B1,0.409 fold enrichment over input,0.138 fold enrichment over input,0.513 fold enrichment over input,
B2,0.48 fold enrichment over input,0.201 fold enrichment over input,0.628 fold enrichment over input,0.282 fold enrichment over input
B3,0.361 fold enrichment over input,0.139 fold enrichment over input,0.534 fold enrichment over input,
B4,0.484 fold enrichment over input,0.173 fold enrichment over input,0.582 fold enrichment over input,
B5,0.434 fold enrichment over input,0.179 fold enrichment over input,0.617 fold enrichment over input,
B6,0.422 fold enrichment over input,0.159 fold enrichment over input,0.548 fold enrichment over input,
B7,0.381 fold enrichment over input,0.15 fold enrichment over input,0.508 fold enrichment over input,
B8,0.47 fold enrichment over input,0.168 fold enrichment over input,0.563 fold enrichment over input,
B9,0.515 fold enrichment over input,0.214 fold enrichment over input,0.601 fold enrichment over input,0.327 fold enrichment over input
B10,0.37 fold enrichment over input,0.145 fold enrichment over input,0.55 fold enrichment over input,
B11,0.32 fold enrichment over input,0.146 fold enrichment over input,0.421 fold enrichment over input,
